Test results: the supplement of paper PMC13380429

Test system: Vero E6 infected with SARS-CoV-2
Test: inhibition of SARS-CoV-2 cytopathic effect; higher = more antiviral protection, active = above 15
Conditions: 48 h

Measured: inhibition of SARS-CoV-2 cytopathic effect

Cn1cc([S+](C)[O-])c(=O)c2ccc(F)cc21 (stereo not given) [flosequinan]
inactive: 1 nM -1.94% | 8.33 nM -0.91% | 100 nM 0.34% | 833.33 nM 2.01% | 10000 nM 0.19%

O=C(Nc1nc(-c2cc(Cl)cs2)c(N2CCN(C3CCCCC3)CC2)s1)c1cnc(N2CCC(C(=O)O)CC2)c(Cl)c1 [avatrombopag]
inactive: 1 nM 2.06% | 8.33 nM 0.14% | 100 nM 0.09% | 833.33 nM -3.82% | 10000 nM -0.97%

Cc1cc2sc(NC(=O)Cc3ccccc3)nc2cc1Cl
inactive: 1 nM 2.05% | 8.33 nM 2.12% | 100 nM 2.19% | 833.33 nM 0.81% | 10000 nM 3.87%

C[C@@H]1CC(=O)NN=C1c1ccc(NN=C(C#N)C#N)cc1 [levosimendan]
inactive: 1 nM -0.58% | 8.33 nM 0.74% | 100 nM 0.3% | 833.33 nM 1.84% | 10000 nM 1.18%

C[C@H](NC(=O)/C(C#N)=C/c1cccc(Br)n1)c1ccccc1
inactive: 1 nM -2.07% | 8.33 nM -1.75% | 100 nM -2.65% | 833.33 nM 5.36% | 10000 nM -4.77%

Cc1cc(NCCO)nc(-c2ccc(Br)cc2)n1
inactive: 1 nM 1.81% | 8.33 nM -1.79% | 100 nM -0.15% | 833.33 nM 0.73% | 10000 nM -2.57%

N#C[C@@H]1CCCN1C(=O)CNC12CC3CC(CC(O)(C3)C1)C2 [vildagliptin]
inactive: 1 nM 0.17% | 8.33 nM -0.28% | 100 nM -0.35% | 833.33 nM -0.2% | 10000 nM 1.3%

N[C@H]1CCN(O)C1=O
inactive: 1 nM -2.5% | 8.33 nM -0.335% | 100 nM -0.065% | 833.33 nM -1.54% | 10000 nM 0.17%

COCCOc1cnc2ccn([C@H](C)c3nnc4c(F)cc(-c5cnn(C)c5)cn34)c(=O)c2c1
inactive: 1 nM -0.43% | 8.33 nM -1.31% | 100 nM 0.19% | 833.33 nM -0.75% | 10000 nM -0.37%

CCCCCNC(=N)N/N=C/c1c[nH]c2ccc(OC)cc12 [tegaserod]
inactive: 1 nM -2.52% | 8.33 nM -0.54% | 100 nM -3.2% | 833.33 nM -3.82% | 10000 nM -1.44%

CC(O)Cn1cnc2c1c(=O)n(C)c(=O)n2C (stereo not given) [Proxyphylline]
inactive: 1 nM -1.14% | 8.33 nM -0.86% | 100 nM -0.81% | 833.33 nM -0.51% | 10000 nM 0.19%

CN1C(C)(C)CCCC1(C)C [pempidine]
inactive: 1 nM -2.83% | 8.33 nM -0.7% | 100 nM -4.34% | 833.33 nM -1.68% | 10000 nM -2.1%

CCN(CC)CCOC(=O)C1(c2ccc([N+](=O)[O-])cc2)CCCC1 [nitrocaramiphen]
inactive: 1 nM -3.06% | 8.33 nM 1.17% | 100 nM 1.69% | 833.33 nM -0.19% | 10000 nM -0.92%

O=C1NC(=O)C(c2ccccc2)(c2ccccc2)N1 [phenytoin]
inactive: 1 nM -2.48% | 8.33 nM 0.49% | 100 nM -0.76% | 833.33 nM -0.84% | 10000 nM 0.37%

C/C=C(/C)C(=O)O[C@H]1C(C)=C[C@]23C(=O)[C@@H](C=C(CO)[C@@H](O)[C@]12O)[C@H]1[C@@H](C[C@H]3C)C1(C)C [ingenol-mebutate]
inactive: 1 nM -1.66% | 8.33 nM -1.76% | 100 nM -8.12% | 833.33 nM -7.76% | 10000 nM -8.66%

C[C@]12CCC(=O)C=C1CC[C@@H]1[C@@H]2[C@@H](O)C[C@@]2(C)[C@H]1CC[C@]2(O)C(=O)CO [hydrocortisone]
inactive: 1 nM -3.82% | 8.33 nM -3.12% | 100 nM -3.55% | 833.33 nM -4.8% | 10000 nM -3.51%

O=C(O)c1ccc(S(=O)(=O)N(Cl)Cl)cc1 [halazone]
inactive: 1 nM -0.04% | 8.33 nM 2.43% | 100 nM -0.73% | 833.33 nM -4.46% | 10000 nM -0.76%
